Bioassay records: PubChem BioAssay, Buhrlage Lab, Dana-Farber Cancer Institute and Novartis Institutes for BioMedical Research (Cambridge, Mass)
This is a sample that favours compounds with a hit; in the whole collection about 11% have one here.
USP28 inh = human USP28 deubiquitinase inhibition; hit rate 3% among 47,000; inhibition, % at 25 µM; purified USP28, Ub-rhodamine cleavage fluorescence, 30 min
USP30 inh = human USP30 deubiquitinase inhibition; Q70CQ3; inhibition, % at 25 µM; purified USP30, Ub-rhodamine cleavage fluorescence; hit rate 5.3% among 47,000
Target sequence (Q70CQ3 whole entry, looked up): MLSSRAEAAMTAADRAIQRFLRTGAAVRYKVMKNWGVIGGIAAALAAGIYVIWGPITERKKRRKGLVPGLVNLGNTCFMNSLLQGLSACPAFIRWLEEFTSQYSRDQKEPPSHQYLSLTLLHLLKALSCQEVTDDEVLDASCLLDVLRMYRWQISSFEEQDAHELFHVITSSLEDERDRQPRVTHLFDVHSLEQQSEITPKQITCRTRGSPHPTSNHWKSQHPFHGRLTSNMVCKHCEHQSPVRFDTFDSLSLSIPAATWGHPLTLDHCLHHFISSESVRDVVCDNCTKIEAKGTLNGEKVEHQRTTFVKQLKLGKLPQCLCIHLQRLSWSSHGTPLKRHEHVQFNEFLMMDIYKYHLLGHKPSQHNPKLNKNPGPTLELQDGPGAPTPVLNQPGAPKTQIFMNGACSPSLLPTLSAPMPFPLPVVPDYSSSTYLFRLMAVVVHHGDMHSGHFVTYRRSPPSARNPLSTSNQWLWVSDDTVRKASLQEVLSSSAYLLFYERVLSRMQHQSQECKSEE
USP17 inh = blocks human USP17 ubiquitin-rhodamine cleavage | hit rate 6.5% among 47,000 | inhibition, % at 50 µM | purified USP17, Ub-rhodamine cleavage fluorescence, 3 h
* marks the source's active call; other numbers are inactive results; i = inactive; . = not tested or not shown. Cut-off read from the data, not from the text of the source: active = inhibition above about 30%; inactive = the rest.

SMILES | USP28 inh | USP30 inh | USP17 inh
O=C(Nc1cc(F)ccc1F)N1CCN(c2cc(-c3ccncc3)[nH]n2)CC1 | 4.3 | -0.3 | .
COc1cccc(NC(=O)CCc2c(C)nn(-c3cc(N4CCCCC4)ncn3)c2C)c1 | 68.5* | 9.4 | 0.2
CC(C)(C)NC(=O)CN1CCC2(CC1)Nc1ccccc1C1=NCCN12 | -6.7 | -57.7 | -6.9
CCCNC(=O)C1(c2ccc(NS(=O)(=O)c3cc(OC)ccc3OC)cc2)CC1 | -0.3 | -20.2 | -12.6
COc1ccc(NC(=O)c2sc3ncn(CC(=O)N4CCN(c5ccccn5)CC4)c(=O)c3c2C)cc1OC | -1.2 | -0.9 | 19.4
CC1=C(C(=O)c2ccc(Cl)cc2)C(c2ccc(C)cc2C)NC(=O)N1 (stereo unspecified) | -128.2 | -374.6 | -56.9
CN(C)C(=O)CN1CCCC1c1nc(N)ncc1-c1ccc(F)cc1 (stereo unspecified) | -10.5 | -17.4 | -9.9
O=C(Oc1ccc2cc(Br)ccc2c1)c1ccncc1 | 1.9 | 34.6* | 22.3
CC1CCN(S(=O)(=O)N2CCCC(C(=O)NCc3ccccc3)C2)CC1 (stereo unspecified) | 13.9 | 36.0* | 26.7
CC(C)Nc1nc2c(cc1C(=O)N1CCCC1)CCN(S(C)(=O)=O)CC2 | -21.4 | -26.7 | -8.2
Cc1nc(/C=C/C(=O)Nc2ccccc2Cn2cccn2)cs1 | -23.3 | -23.7 | -24.5
CCN1CCc2nc(NC(=O)COc3ccc(Nc4ccccc4)cc3)sc2C1 | 25.3 | 1.4 | 29.5
Cc1cc(NC(=O)C2CCCN(S(=O)(=O)N3CCCCCC3)C2)no1 (stereo unspecified) | -8.9 | -7.5 | -2.3
Cc1cc(NC(=O)CSc2nnc(COc3ccc(Cl)cc3)o2)no1 | -3.1 | -14.8 | 2.9
Cc1ccc(Cn2c(/C=C/c3ccc(F)cc3)nc3ccccc32)cc1 | 35.1* | 14.9 | 2.2
Clc1ccccc1Cn1c(C2CCCO2)nc2ccccc21 (stereo unspecified) | 20.0 | 30.6* | 17.4
CCOc1ccccc1C(=O)Nc1ccc2c(c1)Sc1ncccc1C(=O)N2C | 40.2* | -0.1 | 53.0*
CC1CCN(c2ccc3nnc(CCC(=O)NC4CCCCC4)n3n2)CC1 | -0.9 | -0.1 | -2.0
Cc1csc(NC(=O)c2c[nH]c3ccc(F)cc3c2=O)n1 | -92.2 | -174.0 | -61.3
CC(C)N(C(=O)Cn1c(=O)[nH]c2ccccc21)c1ccccc1 | 8.6 | 15.3 | 58.2*
Nc1nnc(-c2cc(-c3ccc4c(c3)OCO4)on2)o1 | -6.3 | -68.3 | 2.4
COc1ccc(C(C(=O)NC2CCCCC2)N(Cc2ccccc2Cl)C(=O)c2ccco2)cc1OC (stereo unspecified) | -35.5 | -127.9 | 17.6
CC(C)Cn1nc(C(=O)N(CCc2cccs2)Cc2cccs2)c2ccccc2c1=O | 15.4 | 27.6 | 32.5*
CC(=O)c1ccc(OCC(O)CN2CCCN(C(=O)c3cccs3)CC2)cc1 (stereo unspecified) | 6.8 | 2.8 | 5.2
Cc1ccc(S(=O)(=O)N2CCCCC2)cc1NC(=O)c1cc2c(s1)CCC2 | 5.9 | 15.0 | -2.0
SMILES | USP28 inh | USP30 inh | USP17 inh
Clc1ccc(Cn2c(C3CCCO3)nc3ccccc32)cc1 (stereo unspecified) | 14.2 | 13.9 | .
COc1ccc(NC(=O)CCCC(=O)c2ccccc2)c(OC)c1 | 6.5 | 8.8 | 5.2
CCNC(=O)N1CCC(=O)N(C)c2ccccc2C(OC)C1 (stereo unspecified) | 2.7 | 7.1 | 4.6
N#Cc1ccc(C(=O)N2CCCC2c2nc(-c3ccccc3)no2)cc1 (stereo unspecified) | 6.2 | 10.6 | 5.2
COc1ccc(CC(=O)Nc2ncc(C)s2)c(OC)c1OC | -8.9 | -17.8 | -18.0
Cc1nn(-c2cc(N3CCCCC3)ncn2)c(C)c1CCC(=O)NCc1ccccc1 | -2.6 | -33.2 | -8.5
Cc1ccc(/C=C/C(=O)Cc2ccccc2)cc1 | 18.3 | 30.4* | 40.5*
CC1CS(=O)(=O)N(c2ccc(S(=O)(=O)Nc3ccccc3)cc2)C1=O (stereo unspecified) | -3.9 | -3.3 | -9.7
CCN1C(=O)C(C)(C)COc2ccc(NS(=O)(=O)c3cc(F)ccc3F)cc21 | -9.1 | -10.4 | 2.9
O=C1CN(C(=O)COC(=O)C(c2ccccc2)c2ccccc2)c2ccccc2N1 | 32.2* | -9.6 | 12.5
NS(=O)(=O)c1ccc(CCNC(=O)COC(=O)c2cc(-c3ccc(Cl)cc3)nc3ccccc23)cc1 | 36.7* | 39.4* | 30.3*
CCOc1ccccc1CN1CCN(c2cnn3cnnc3c2)CC1 | -21.6 | -17.3 | -7.8
CC(C)NS(=O)(=O)c1ccc(C(=O)Nc2ccc(-c3nc4ccccc4o3)cc2)cc1 | -28.1 | -150.1 | 10.3
O=C(Nc1ccc(NS(=O)(=O)c2cccc(C(=O)N3CCCc4ccccc43)c2)cc1)c1ccccc1 | 14.2 | 4.6 | 32.0*
O=C(CCc1nc(CSc2nc3ccccc3o2)no1)Nc1ccccc1F | 47.6* | 16.2 | 17.1
CCN1CCc2nc(NC(=O)COc3c(Cl)cccc3Cl)sc2C1 | 11.7 | -2.8 | 36.6*
